About 83,000 compounds went through this panel and 20% of them were active in at least one assay; those are over-represented in the sample as a whole.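 Single-concentration screen, 48 h exposure, 96-well plates. Endpoint: percent growth. Below 10 = active.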 A number with no mark means an inactive call. Activity calls are given as the source filed them.

Data on eight compounds can be found in PubChem BioAssay (NCI).

Test systems include NCI-H23 lung; NCI-H226 lung; NCI-H322M lung; HOP-62 NSCLC; NCI-H460 lung; HOP-92 NSCLC; NCI-H522 lung; A549/ATCC NSCLC; 786-0 renal; COLO 205 colon; DU-145 prostate; K-562 leukemia; MALME-3M melanoma; MDA-MB-231 breast; RXF 393 renal; SF-268 CNS; SF-295 CNS; SF-539 CNS; UACC-257 melanoma; M14 melanoma.
Common to all, as to test: NCI-60 one-dose screen, 48 h (100 = growth as untreated, 0 = no growth, -100 = all killed)
Holding throughout (details): 10 µM unless noted

For `O=c1[nH]c(CN2CCN(c3ccccc3)CC2)nc2c(Br)cc(Br)cc12`, the growth in the assay with NCI-H23 lung was 98.4%; in the assay on NCI-H226 lung it was 93.4%; with NCI-H322M lung, 112%; in the assay on HOP-62 NSCLC, 101%; with NCI-H460 lung it was 100%; with HOP-92 NSCLC, 131%. Besides, the growth was 103% in the assay with NCI-H522 lung; 101% in the assay with A549/ATCC NSCLC; 103% with 786-0 renal; 104% with COLO 205 colon; 114% in the assay on DU-145 prostate; 97.6% in the assay on K-562 leukemia. In addition, the growth is 109% in the assay with MALME-3M melanoma; 115% with MDA-MB-231 breast; 101% in the assay on RXF 393 renal; 108% with SF-268 CNS; 91.8% in the assay on SF-295 CNS; 111% in the assay on SF-539 CNS. Besides, the results for the growth in the assay with UACC-257 melanoma and in the assay with M14 melanoma were 96.2% and 113%, respectively.
Consider `COC(=O)c1cc(-c2ccc(OC)c(OC)c2)[nH]c1N/N=C/c1c(Cl)cccc1Cl`, for which the growth was 40.7% with NCI-H23 lung; 62.4% in the assay on NCI-H226 lung; 55.1% with NCI-H322M lung; -7.06% (active) with HOP-62 NSCLC; 14.6% with NCI-H460 lung; 52.7% with HOP-92 NSCLC. Besides, the growth in the assay with NCI-H522 lung is 13.7%; in the assay on A549/ATCC NSCLC it was 43%; with 786-0 renal, 8.47% (active); in the assay with COLO 205 colon, 28%; with DU-145 prostate it was 21.2%; in the assay on K-562 leukemia it was 19.9%. The growth in the assay with MALME-3M melanoma was 46.8%; with MDA-MB-231 breast it was 41.1%; with RXF 393 renal, -10.4% (active); in the assay on SF-268 CNS, 43.6%; with SF-295 CNS, -0.264% (active); in the assay with SF-539 CNS, -15.2% (active). The values for the growth with UACC-257 melanoma and in the assay on M14 melanoma were 49.3% and 0.331% (active), respectively.
`COc1ccc(/C=N/NC(=O)Cn2nnc3ccccc32)cc1`: the growth is 101% in the assay on NCI-H23 lung; 96.4% with NCI-H226 lung; 89.1% in the assay with NCI-H322M lung; 99.9% in the assay with HOP-62 NSCLC; 96.6% in the assay on NCI-H460 lung; 104% in the assay on HOP-92 NSCLC. Moreover, the growth in the assay with NCI-H522 lung is 90.9%; in the assay with A549/ATCC NSCLC, 96.5%; in the assay on 786-0 renal, 103%; in the assay on COLO 205 colon, 109%; in the assay with DU-145 prostate, 117%; in the assay with K-562 leukemia, 93%. For the same compound, the growth was 103% in the assay with MALME-3M melanoma; 107% in the assay on MDA-MB-231 breast; 93.7% in the assay with RXF 393 renal; 85.5% in the assay on SF-268 CNS; 103% in the assay on SF-295 CNS; 105% with SF-539 CNS. Also, the growth with UACC-257 melanoma was 95.2%; in the assay on M14 melanoma it was 109%.
In the case of `C=CCn1c(SCC(=O)Nc2ccc(C(=O)/C=C/c3ccc(Cl)cc3)cc2)nnc1-c1ccccc1`, the growth was 95% in the assay on NCI-H23 lung; 94.7% in the assay with NCI-H226 lung; 96.7% with NCI-H322M lung; 97% in the assay on HOP-62 NSCLC; 106% with NCI-H460 lung; 93.2% in the assay on HOP-92 NSCLC. In addition, the growth in the assay on NCI-H522 lung is 82.2%; in the assay on A549/ATCC NSCLC it was 93.2%; in the assay with 786-0 renal, 81.8%; with COLO 205 colon, 105%; in the assay on DU-145 prostate, 93.7%; with K-562 leukemia, 76.3%. Besides, the growth with MALME-3M melanoma was 98.7%; in the assay with MDA-MB-231 breast it was 101%; in the assay with RXF 393 renal, 118%; in the assay on SF-268 CNS, 84.7%; in the assay on SF-295 CNS, 94.9%; with SF-539 CNS, 96.6%. The results for the growth in the assay with UACC-257 melanoma and with M14 melanoma were 111% and 94.4%, respectively.
Take `COc1cccc(CNc2nnc(C)c(C)n2)c1O`: the growth is 96.5% with NCI-H23 lung; 89.1% with NCI-H226 lung; 108% with NCI-H322M lung; 95.6% in the assay on HOP-62 NSCLC; 102% in the assay with NCI-H460 lung; 81.2% in the assay on HOP-92 NSCLC. The growth with NCI-H522 lung was 90.7%; in the assay with A549/ATCC NSCLC it was 93.7%; in the assay on 786-0 renal it was 104%; with COLO 205 colon, 109%; in the assay with DU-145 prostate it was 108%; in the assay with K-562 leukemia, 102%. The growth with MALME-3M melanoma is 108%; in the assay with MDA-MB-231 breast it was 96.3%; in the assay on RXF 393 renal, 123%; in the assay on SF-268 CNS it was 100%; in the assay on SF-295 CNS, 97%; with SF-539 CNS, 99.7%. Besides, the growth is 95% with UACC-257 melanoma and 101% in the assay with M14 melanoma.
For the compound `CNC(=O)c1cc(Oc2ccc3nc(NC(=O)c4cc(C(F)(F)F)cc(C(F)(F)F)c4)sc3c2)ccn1`, the growth with NCI-H23 lung is 20.2%; in the assay with NCI-H226 lung, 23.3%; with NCI-H322M lung it was 15.1%; in the assay on HOP-62 NSCLC, 16.3%; in the assay with NCI-H460 lung, 15.7%; in the assay with HOP-92 NSCLC, -32.5% (active). The growth in the assay with NCI-H522 lung was -9.54% (active); in the assay on A549/ATCC NSCLC, 17.8%; with 786-0 renal, 9.65% (active); in the assay with COLO 205 colon, 19.1%; in the assay on DU-145 prostate, 27.5%; in the assay with K-562 leukemia, 13.3%. The growth with MALME-3M melanoma is 2.93% (active); in the assay with MDA-MB-231 breast, 8.74% (active); with RXF 393 renal, -3.77% (active); in the assay with SF-268 CNS, 23.6%; in the assay with SF-295 CNS, 3.03% (active); with SF-539 CNS, 19.1%. The growth in the assay with UACC-257 melanoma is 0.459% (active); with M14 melanoma, 22%.
As for `CCN1CCN(CCOc2ccc(CNc3ccc4nc(CCC5CCCCC5)[nH]c4c3)cc2)CC1`, the growth was 75.6% with NCI-H23 lung; 38.9% in the assay on NCI-H226 lung; 66.1% with NCI-H322M lung; 50.4% in the assay with HOP-62 NSCLC; 42.8% in the assay on NCI-H460 lung; 22.4% in the assay on HOP-92 NSCLC. Besides, the growth in the assay on NCI-H522 lung is 32%; in the assay with A549/ATCC NSCLC it was 48.3%; in the assay on 786-0 renal, -11.7% (active); in the assay with COLO 205 colon, -74.3% (active); with DU-145 prostate, 50.3%; in the assay on K-562 leukemia it was 6.76% (active). For the same compound, the growth was -88.2% (active) in the assay on MALME-3M melanoma; -31.4% (active) in the assay on MDA-MB-231 breast; 28.2% with RXF 393 renal; 54.4% in the assay with SF-268 CNS; 48% with SF-295 CNS; -87.1% (active) with SF-539 CNS. Besides, the growth in the assay with UACC-257 melanoma is -69.4% (active); in the assay with M14 melanoma, -76.5% (active).
With `CCN(CC)CCCNC(=O)c1c2c(n3ccccc13)C(=O)c1ncccc1C2=O`, the growth was -38.7% (active) with NCI-H23 lung; -34.9% (active) in the assay with NCI-H226 lung; -49% (active) in the assay on NCI-H322M lung; -69% (active) with HOP-62 NSCLC; -44.4% (active) with NCI-H460 lung; -47.1% (active) in the assay with HOP-92 NSCLC. For the same compound, the growth is -79% (active) in the assay on NCI-H522 lung; -65.3% (active) in the assay with A549/ATCC NSCLC; 3.22% (active) in the assay on 786-0 renal; -95.6% (active) in the assay on COLO 205 colon; -94.9% (active) in the assay with DU-145 prostate; -33.7% (active) in the assay on K-562 leukemia. The growth is -93% (active) in the assay on MALME-3M melanoma; -0.531% (active) in the assay with MDA-MB-231 breast; -35.9% (active) in the assay on RXF 393 renal; -3.91% (active) in the assay with SF-268 CNS; -22.1% (active) with SF-295 CNS; -63% (active) in the assay with SF-539 CNS. In addition, the figures for the growth in the assay with UACC-257 melanoma and in the assay with M14 melanoma were -90.1% (active) and -84.1% (active), respectively.
